# Hit rate of the full screen: of about 300,000 compounds, about 37,000 (12%) were called active. No stated cut-off is given here; in the data, active means max response mostly above about 13% (no sharp cut-off); inactive means mostly below about 14%. The list comes from a sample in which actives are over-represented; it also holds similar structures and randomly drawn compounds.
# Test: Cycloheximide Counterscreen for Small Molecule Inhibitors of Shiga Toxin; further: read at 38.3 µM for the half of the compounds with a filed dose; 0% is about no effect
# Details: cell reporter, cycloheximide protein synthesis inhibition counterscreen; active compounds read high
row,SMILES,max response
1,COc1ccc(-c2csc(NC3OC(=O)c4ccccc43)n2)cc1 (stereo not given),20% (active)
2,COc1ccc(NC(=O)CN(C)S(=O)(=O)c2ccccc2)cc1OC,-1.84% (inactive)
3,CC(C)CNS(=O)(=O)c1ccc(CCC(=O)NCc2ccc(Cl)cc2)cc1,-1.7% (inactive)
4,COc1ccc(C(=O)CSc2nnnn2C)c(OC)c1,-3.16% (inactive)
5,O=C(CC1NCCc2ccccc21)Nc1cccc(Cl)c1 (stereo not given),30.4% (active)
6,Cc1c(/C=N\NC(=O)c2cc3ccccc3o2)c2ccccc2n1C,5.05% (inactive)
7,N=c1n(Cc2ccc(Cl)cc2)c2ccccc2n1CC(O)c1ccco1 (stereo not given),-4.56% (inactive)
8,O=C(Nc1ccc2c(c1)OCO2)c1sc2cc(Cl)ccc2c1Cl,2.36% (inactive)
9,CCCOc1ccc(-c2nc(N)n[nH]2)cc1,27.8% (active)
10,CC1=C/C(=N\OS(=O)(=O)c2ccccc2)C=CC1=O,35% (active)
11,O=S(=O)(c1cccc(S(=O)(=O)N2CCC(n3nnc4ccccc43)CC2)c1)N1CCCCC1,-11.1% (inactive)
12,O=c1ccc(-c2ccc(S(=O)(=O)Nc3ccccc3)o2)n[nH]1,-12.6% (inactive)
13,C/C(CC(=O)Nc1ccc(N(C)C)cc1)=N\NC(=O)c1ccccc1F,38.4% (active)
14,CCOC(OCC)OCC,6.84% (inactive)
15,COc1ccc(C2=NN(c3ccccc3)C(c3cccs3)C2)cc1 (stereo not given),0.803% (inactive)
16,CCC(NC(=O)C1CCCC1)c1ccc(C)cc1 (stereo not given),-1.61% (inactive)
17,O=C(O)c1ccccc1-c1ccccc1C(=O)Nc1ccccc1Br,-9.84% (inactive)
18,CCOC(=O)c1ccc2[nH]c3c(c2c1)CCCC3NC=O (stereo not given),13.2% (active)
19,CCOC(=O)/C=C/C(=O)OCC(=O)NC(c1ccccc1)c1ccccc1,19.8% (active)
20,O=C1CC(c2cccc(Cl)c2)CC(O)=C1C=Nc1ccccc1 (stereo not given),-1.34% (inactive)
21,COc1cc2nc(CN(C)Cc3ccc(F)cc3)[nH]c(=O)c2cc1OC,-2.34% (inactive)
22,Clc1ccc(CN2CCCCCC2)cc1Cl,-3.66% (inactive)
23,Oc1ccc(/C=N/NC2=NCCCCC2)c(O)c1,42% (active)
24,Cc1cccc(-c2noc(CCC(=O)NC3CCCC3)n2)c1,2.28% (inactive)

row,SMILES,max response
1,NS(=O)(=O)c1ccc2nc(NC(=O)CS(=O)(=O)c3ccc(F)cc3)sc2c1,1.51% (inactive)
2,CCCNC(=O)c1ccc(Cl)c(Cl)c1,-2.92% (inactive)
3,COc1ccc(CSc2nnnn2-c2ccc(O)cc2)cc1F,-3.78% (inactive)
4,Oc1ccc(-c2nncn2-c2ccccc2)cc1,1.52% (inactive)
5,COCCNC(=O)/C(C#N)=C/c1cccc(OCc2ccccc2)c1,4.87% (inactive)
6,Cc1ccc(-c2nc3ccccc3[nH]2)cc1NC(=O)c1sc2ccccc2c1Cl,-0.874% (inactive)
7,O=C(Nc1ccccc1C(=O)O)c1cc(S(=O)(=O)N2CCCCC2)cs1,-3.51% (inactive)
8,Cc1ccc(-n2ncc3c2CC(C)(C)CC3NC(=O)CCc2cnn(C)c2)cc1 (stereo not given),-4.22% (inactive)
9,O=S(=O)(/N=C(/Nc1ccccn1)c1ccccc1)c1ccc(Cl)cc1,15.2% (active)
10,CSc1ccc(/C=N\NC(=O)COc2ccc(Cl)cc2Br)cc1,11.1% (inactive)
11,Cc1nc(Cl)c(C#N)c2c1CCCC2,4.78% (inactive)
12,COC(=O)c1ccc(NC(=O)CSc2nnc(C3CC3)n2C)cc1,-2.61% (inactive)
13,CCCCCNC(=O)C1c2ccccc2Oc2ccccc21,-1.28% (inactive)
14,COc1ccc(COCC(O)CN2CCC(C(N)=O)CC2)cc1 (stereo not given),-2.46% (inactive)
15,Cn1nnc(NC(=O)CSc2ncn[nH]2)n1,-1.09% (inactive)
16,CCOCCCNC(=O)C1(O)c2cc(Br)ccc2NC(=O)N1c1ccc(C)c(C)c1 (stereo not given),-2.74% (inactive)
17,Cc1cc(-n2nc(C)cc2C)n2nc(C)c(-c3ccccc3)c2n1,-1.22% (inactive)
18,CC(C)CN(CC(C)C)C(=O)CN1c2cccc3cccc(c23)S1(=O)=O,0.92% (inactive)
19,CC(NC(=S)NC1CCCCC1)C(c1ccccc1)N1CCOCC1 (stereo not given),0.505% (inactive)
20,COC(=O)c1cccnc1NC(=S)NC(C)C,3.9% (inactive)
21,COc1ccc(-n2cnnc2SCC(=O)Nc2cccc([N+](=O)[O-])c2)cc1,-4.87% (inactive)
22,Fc1cc(F)c2nc(Nc3nc4c(F)cccc4s3)sc2c1,13.2% (active)
23,COc1ccc(OC)c(NC(=O)c2ccc3c(c2)CCN3S(C)(=O)=O)c1,-0.802% (inactive)
24,O=C(Nc1ccc(S(=O)(=O)N2CCCCC2)cc1)C1CC(=O)N(c2ccc(F)cc2)C1 (stereo not given),-1.91% (inactive)

row,SMILES,max response
1,Cc1ccc(OCC(=O)Nc2ccc(N3CCN(C(=O)c4ccco4)CC3)cc2)c(C)c1,-1.02% (inactive)
2,CC(C)(C)c1ccc(C(=O)CSc2ncn[nH]2)cc1,37.3% (active)
3,COc1ccccc1CCNC(=O)c1cnccn1,12.4% (inactive)
4,CN(CCOc1ccccc1)C(=O)c1cc(COc2c(F)cccc2F)on1,15.4% (inactive)
5,Cn1c(=O)[nH]c(=O)c2c1nc(Br)n2CCCCSc1nc2ccccc2o1,-4.25% (inactive)
6,COCCNC(=O)CN(Cc1ccco1)C(=O)CCC(=O)Nc1nccs1,-7.71% (inactive)
7,C=CCn1c(=NC(=O)c2cccs2)sc2cc(NC(C)=O)ccc21,16.5% (active)
8,CN(C(=O)COC(=O)CNC(=O)C12CC3CC(CC(C3)C1)C2)c1ccccc1,1.16% (inactive)
9,CC(NC(=S)Nc1ccc(S(N)(=O)=O)cc1)c1ccc2c(c1)OCO2 (stereo not given),-3.68% (inactive)
10,O=C(OCC#CCSc1nnc(-c2ccncc2)o1)c1sc2ccccc2c1Cl,-4.75% (inactive)
11,Cc1ccc(CSc2nnc(-c3cnccn3)n2C)cc1,10.9% (active)
12,CCOC(=O)[C@@H]1[C@H]2COc3ccc(Br)cc3[C@H]2N2C(=O)N(c3ccc(Cl)cc3)C(=O)[C@@]12C,-3.81% (inactive)
13,CSc1nnc(C2CCCN(CC(=O)Nc3ccccc3N3CCOCC3)C2)n1C(C)C (stereo not given),-6.84% (inactive)
14,COC(=O)Cc1[nH]n(-c2nc3ccccc3s2)c(=O)c1C(C)=Nc1ccc(OC)cc1,38.2% (active)
15,N=C1/C(=C/c2cccn2-c2cccc([N+](=O)[O-])c2)C(=O)N=C2SC=CN12,-2.19% (inactive)
16,Cc1ccc(C(=O)CCC(=O)N(C)CC(=O)Nc2c(Cl)cccc2Cl)cc1,1.06% (inactive)
17,CCOc1cc(C)c(S(=O)(=O)NCc2ccccn2)cc1C,-2.56% (inactive)
18,c1ccc(-c2cnc(CN3CCN(c4ccccc4)CC3)o2)cc1,7.72% (inactive)
19,CCN1CCc2nc(NC(=O)c3cc(F)c(F)cc3Cl)sc2C1,18.8% (active)
20,O=S(=O)(Cc1cc(Cl)nc(-c2cccnc2)n1)c1ccccc1,-0.203% (inactive)
21,Cc1cccc(C(=O)N2CCCC(Nc3ccc(C(C)C)cc3)C2)n1 (stereo not given),17.8% (inactive)
22,Cc1ccc(CC2CC(=O)N(c3ccc4c(c3)OCCO4)C2=O)cc1 (stereo not given),21.2% (inactive)
23,CCC(CC)COC(=O)C1=C(C)NC(=O)NC1c1ccc([N+](=O)[O-])cc1 (stereo not given),-4.34% (inactive)
24,C/C(=N\NC(=O)C(N)=O)c1ccc2c(c1)OCCO2,15.2% (inactive)

row,SMILES,max response
1,COc1cccc(CNc2nc(C(F)(F)F)nc3ccccc23)c1,-1.53% (inactive)
2,CCn1c(=O)c2ccccc2n(CC(=O)N2CCCc3ccccc32)c1=O,-2.55% (inactive)
3,COc1ccc(-c2cc(=O)oc3cc(OC(C)C(=O)NCC4CCC(C(=O)O)CC4)ccc23)cc1 (stereo not given),-2.31% (inactive)
4,O=C(Nc1ccccc1F)c1ccc(Cn2cc(Br)cn2)cc1,27.6% (active)
5,COc1cc(OC)cc(C(=O)NC(=S)N2CCN(c3ccc(C(F)(F)F)cc3[N+](=O)[O-])CC2)c1,4.72% (inactive)
6,CC12CCC(C(=O)N(c3cccc(Cl)c3)C1=O)C2(C)C (stereo not given),-2.01% (inactive)
7,O=C(c1ccc(Cl)cc1)N1N=C(c2ccccn2)CC1(O)C(F)(F)F (stereo not given),-0.573% (inactive)
8,CN(Cc1ccccn1)Cc1nc(-c2ccc(Cl)cc2)no1,20% (active)
9,Cc1cc(OCCOc2cccc3cccnc23)c(C)cc1Cl,2.3% (inactive)
10,CC(C)c1ccc(N(C(=O)c2ccco2)C(C(=O)NC2CCCC2)c2cccnc2)cc1 (stereo not given),-5.72% (inactive)
11,O=C(CNC(=O)c1ccccc1)Oc1ccc([N+](=O)[O-])cc1,0.695% (inactive)
12,CC(=O)c1ccc2c(ccc3ccccc32)c1,67.2% (active)
13,COc1cc(C(=O)OC(C)C(=O)NCC2CCCCC2)cc(NC(=O)c2ccco2)c1OC (stereo not given),-2.06% (inactive)
14,Cc1[nH]n(C(N)=S)c(=O)c1N=Nc1ccc(Cl)cc1Cl,12.2% (inactive)
15,O=C(CCN1C(=O)c2ccccc2C1=O)NCCCn1ccnc1,4.07% (inactive)
16,O=C(CN1C(=O)NC(Cc2ccccc2)(Cc2ccccc2)C1=O)NCC1CCCCC1,-2.12% (inactive)
17,Cc1ccc2c(c1)N(C(=O)CCC(=O)N1CCc3ccccc3C1)CCO2,13.8% (inactive)
18,COc1ccc(C(=S)Nc2ccccc2)cc1,37.3% (active)
19,C[C@H](NC(=O)[C@@H]1Cc2ccccc2CN1C(=O)OC(C)(C)C)C(=O)NC1CCCC1,0.878% (inactive)
20,O=C1N=C(N2CCCC2)S/C1=C\c1cccc(Br)c1,20.2% (active)
21,Cn1cccc1/C=N/NC(=O)CNc1cccc2ccccc12,4.6% (inactive)
22,O=C(c1ccc(F)cc1)c1c[nH]c(C(=O)NCc2cccnc2)c1,0.811% (inactive)
23,CC(c1ccccc1)n1c(NCCCn2ccnc2)nc2c1c(=O)[nH]c(=O)n2C (stereo not given),-2.03% (inactive)

# Source: PubChem BioAssay AID2314 (National Center for Advancing Translational Sciences (NCATS), 2010)
